The panel holds about 79,000 compounds, 15% with a hit somewhere; the sample as a whole holds those more often. A number with no mark means an inactive call. Active and inactive are the calls of the source. Cut-off read from the data, not from the text of the source: active = growth inhibition above about 70%; inactive = the rest.
Experiment: NCI Yeast Anticancer Drug Screen. Data for the mec2-1 strain (AID 157)
Details: S. cerevisiae mec2-1 strain, at 50.0 µM, stronger effect = higher value
Summary of the method: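 Test agents were screened against the mec2-1 yeast strain, with defined DNA repair or cell cycle alteration. Growth was scored as inhibition against vehicle-only controls.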

SMILES	growth inhibition
C(=C/c1ccnc2ccccc12)/c1cccs1	98.8% (active)
O=P1(O)c2ccccc2CS(=O)(=O)Cc2ccccc21	-11.1%
CN1C(Cl)=NS(=O)(=O)c2ccccc21	-5.6%
O=C1C=CC(=O)N1c1ccc(Cl)cc1	93.1% (active)
CC(C)CC(C(=O)SCC(C)N1CCCC1)c1ccccc1 (configuration not stated)	36.1%
CC(C)OC(=O)c1ccc(CCC2=CC(=O)C=CC2=O)cc1	77.2% (active)
Cc1ccnc2[nH]c3ccccc3c(=O)c12	69.5%
COc1cc(/C=C/C(=O)c2ccc(O)c(OC)c2)ccc1O	47.8%
CC12C=CC(=O)C=C1CCC1C3CCC(O)(C(=O)CO)C3(C)CC(O)C12F (configuration not stated)	25.6%
O=Cc1ccc2c(c1)CC1(C2)Cc2ccc3c(c2C1)CCC3 (configuration not stated)	89.3% (active)
C[N+](C)(C)CC(=O)N/N=C(\C(=O)NC1=C(Cl)C(=O)c2ccccc2C1=O)C(C#N)c1nc(-c2ccc([N+](=O)[O-])cc2)cs1 (configuration not stated)	56.6%
NC(=O)CC1CCC(c2ccccc2)CC1 (configuration not stated)	6.95%
O=C(CC(C[N+](=O)[O-])c1ccc2c(c1)OCO2)c1ccccc1 (configuration not stated)	17.1%
CC(=O)OCCCCCCCCCCCCCCO	-15.1%
CCOC(=O)c1sc(N/N=C2\NC(=O)/C(=C/c3ccc([N+](=O)[O-])cc3)S2)nc1C	73.9% (active)
O=C1OC(c2ccc3c(c2)OCO3)Sc2ccccc21 (configuration not stated)	9.85%

Experiment: NCI Yeast Anticancer Drug Screen. Data for the sgs1 mgt1 strain (AID 161);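 note: 0% = growth of cultures given vehicle only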
Details: S. cerevisiae sgs1 mgt1 strain, at 5.0 µM (retest, dose inferred, filed as 0.5), stronger effect = higher value
Summary of the method: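 Genetically altered yeast, compound exposure, growth inhibition relative to vehicle.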

SMILES	growth inhibition
Oc1ccc2oc3ccccc3c2c1	0%
O=C(O)Cc1cc(I)c(Oc2ccc(O)c(I)c2)c(I)c1	7%
O=C(O)/C(=C\c1ccc(Cl)cc1)c1ccc(C(F)(F)F)cc1[N+](=O)[O-]	0%
Fc1ccc(NC(=S)SCc2ccccc2)cc1	2%
CN(C)c1ccccc1CC(c1c[nH]c2ccccc12)c1c[nH]c2ccccc12	67%
O=C(c1ccccc1)N1CCN(c2cccc(Cl)c2)CC1	-2%
[C-]#[N+]C(C)(c1ccccc1)c1ccccc1	-48%
Nc1ccccc1[S][Sn]([c]1ccccc1)([c]1ccccc1)[c]1ccccc1	99% (active)
O=C1C(Cl)=C(Cl)C(=O)c2cc(Cl)c(Cl)cc21	65%
CCCCCCCNC1CCCc2cc(OC)ccc21 (configuration not stated)	28%
NCCc1ccc2oc3cc(=O)c4ccccc4c-3nc2c1	7%
C/C=C/c1cc2c(cc1O)CC[C@@H]1[C@@H]2CC[C@]2(C)[C@@H](O)CC[C@@H]12	11%
c1ccc(SSc2ccccn2)nc1	49%
COC1=C2C[C@@H](C)C[C@@H](OC)[C@@H](O)[C@H](C)/C=C(\C)[C@@H](OC(N)=O)[C@H](OC)/C=C\C=C(/C)C(=O)NC(=CC1=O)C2=O	86% (active)
NCc1ccccc1-c1c2nc(c(-c3ccccc3CN)c3ccc([nH]3)c(-c3ccccc3CN)c3nc(c(-c4ccccc4CN)c4ccc1[nH]4)C=C3)C=C2	37%
Cc1cc(C)n2nc(N)c(C#N)c2c1C#N	2%

SMILES	growth inhibition
CC(=O)OCC1OC(n2c(O)c(N=NC(N)=S)c3ccc([N+](=O)[O-])cc32)C(OC(C)=O)C1OC(C)=O (configuration not stated)	-9%
CC1(c2cccs2)C(C#N)(C#N)C1(C#N)C#N	17%
O=C1C=CC(=O)N1C12CC3CC(CC(C3)C1)C2	73% (active)
C(=C/c1cnnc2ccccc12)/c1ccccn1	6%
COc1ccc2c(c1)C1(C)CCCC(C)(C(=O)O)C1CC2 (configuration not stated)	1%
CCN(CC)c1ccc(N=Nc2ccc(Br)cn2)c(O)c1	-3%
O=[N+]([O-])c1cc(NC(=S)SCc2ccccc2)ccc1Cl	92% (active)
C(=C/c1ccnc2ccccc12)/c1cccs1	2%
O=P1(O)c2ccccc2CS(=O)(=O)Cc2ccccc21	26%
CN1C(Cl)=NS(=O)(=O)c2ccccc21	9%
O=C1C=CC(=O)N1c1ccc(Cl)cc1	95% (active)
CC(C)CC(C(=O)SCC(C)N1CCCC1)c1ccccc1 (configuration not stated)	26%
CC(C)OC(=O)c1ccc(CCC2=CC(=O)C=CC2=O)cc1	86% (active)
Cc1ccnc2[nH]c3ccccc3c(=O)c12	18%
COc1cc(/C=C/C(=O)c2ccc(O)c(OC)c2)ccc1O	9%
